These results are taken from PubChem BioAssay (NCI).

Structures are written as SMILES. Compounds without any hit were thinned out: in the full panel of roughly 79,000, 15% have a hit. Values without a mark were called inactive. Calls of active or inactive are those of the source. No stated cut-off is given here; in the data, active means growth inhibition above about 70%; inactive means the rest.

This experiment can be described thus: NCI Yeast Anticancer Drug Screen. Data for the rad18 strain (AID 177). The settings on record: S. cerevisiae rad18 mutant growth inhibition; at 1.2 µM; active compounds read high. An outline of the steps:
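Vehicle-treated cultures served as the baseline for scoring compound-induced growth inhibition in DNA-repair-mutant yeast.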
For `CS(=O)(=O)SCc1ccc([N+](=O)[O-])cc1`, the growth inhibition is 7%.

On to `Cc1csc(=S)n1OC(=O)NC1CCCCC1`, for which the growth inhibition was -11%. Consider `CCOc1ccc(NC(=O)C2=C(C)NC(C)=C(C(=O)Nc3ccc(OCC)cc3)C2c2cccc([N+](=O)[O-])c2)cc1`, for which the growth inhibition is -4%.

As for `CC(C)(C)N=C(NO)c1ccccc1`, the growth inhibition is 1%.

Consider `CCCCC/C(=C(\C#N)C(=O)OCC)c1ccccc1`, for which the growth inhibition is 1%.

On to `O=C(NCCCl)Sc1ccc(Cl)cc1`, for which the growth inhibition is 0%. For the compound `O=C1Nc2ccc(Br)cc2C1=Nc1ccc2c(c1)OCO2`, the growth inhibition was -36%. Turning to `CCC(C)OC(=O)Nc1ccc(C)c(NC(=O)OC(C)CC)c1` (centres undefined), the growth inhibition was -4%.

With `O=C(O)c1cc2ccc(Cl)cc2c(O)c1C1=CCCCC1`, the growth inhibition was 22%.

Take `CN(C)Cc1cc(N=Nc2ccc(Cl)cc2)ccc1OC(=O)c1ccccc1`: the growth inhibition is 1%.

With `CN1CCN(C(=O)/C=C/C(=O)c2ccccc2)CC1`, the growth inhibition was 2%. Regarding `CCCC/C=C/C(C)(C(=O)OCC)C(=O)OCC`, the growth inhibition was -4%.

Consider `Cc1nc(-c2cc3cc([N+](=O)[O-])ccc3oc2=O)cs1`, for which the growth inhibition is 1%. In the case of `Cc1nc2ccccc2nc1NNc1ccccc1`, the growth inhibition is -3%. Take `CN(C)[C@@H]1C(=O)C(C(N)=O)=C(O)[C@@]2(O)C(=O)C3=C(O)c4c(O)cccc4C[C@H]3C[C@@H]12`: the growth inhibition was -7%. Under `COc1ccc(NC(=O)CC2SC(=Nc3ccccc3C)NC2=O)c([N+](=O)[O-])c1` (centres undefined) stands -1%; under `COc1cc(O)c2c(c1O)C(=O)c1cc(C)ncc1C2=O`, 4%. Under `CSc1nnc(SC)nn1` stands -4%. Under `COc1cc(/C=C2\CCC/C(=C\c3ccc(O)c(OC)c3)C2=O)ccc1O` stands -7%; under `CN(C)CCNC(=O)c1cccc2cc([N+](=O)[O-])ccc12`, 7%. On to `CCC(C)(C)c1ccc(Oc2cccc(C(=O)O)c2)cc1`, for which the growth inhibition is 8%. On to `CCCCCCSc1ncnc2[nH]ncc12`, for which the growth inhibition is -2%.

On to `CC(=O)Nc1ccc(/C=C/[N+](=O)[O-])cc1`, for which the growth inhibition was 3%. Under `CCOC(=O)c1[nH]n(-c2ccccc2)c(=O)c1C=NC(=S)C(N)=S` stands 0%. For `CCCC(O)C1CC(C(C)C)CCC1C` (centres undefined), the growth inhibition is 0%.

Regarding `O=[n+]1c2ccccc2n([O-])c2cc(Br)ccc21`, the growth inhibition was 84% (active).

`CN(C)CCNC(=O)c1cccc2c1Oc1c(cccc1[N+](=O)[O-])O2`: the growth inhibition is -3%. The value for `Nc1ncc(-c2ccc(Br)cc2)s1` was -29%; that for `Cc1cc2cc3cc(C)c(N)cc3nc2cc1N` was -37%. Under `CC12C(=O)OC(=O)C(c3ccccc31)c1ccccc12` stands -8%; under `c1ccc2c(OCC3CO3)cccc2c1` (centres undefined), 18%; under `CCOC(=N)c1ccc(O)c(OC)c1`, -1%. The value for `Nc1cc(N)c(N=Nc2cccc3c(S(=O)(=O)O)cccc23)cc1N=Nc1cc([N+](=O)[O-])ccc1O` was -13%; that for `COC(=O)Oc1cc(Cl)c(Cl)cc1Cl` was 0%. Turning to `O=C(O)C1CC(c2ccccc2)=NN1c1ccccc1` (centres undefined), the growth inhibition was -38%. The value for `COc1cc([C@@H]2c3cc4c(cc3[C@@H](Nc3ccc(NC(=O)c5cc([N+](=O)[O-])cn5C)cc3)[C@H]3COC(=O)[C@H]23)OCO4)cc(OC)c1O` was -9%; that for `O=C(O)c1ccccc1/C=N/N=C1c2ccccc2-c2ccccc21` was -3%; that for `O=C1CC(=O)c2ccccc21` was -1%. The value for `Nc1ncnc2c1ncn2C1OC(CO)CC1O` (centres undefined) was 4%.
